Compound activity (PubChem BioAssay)
HT1080 IDH1KD tx – toxicity to HT-1080 IDH1 knockdown cells (counter line). actives 2% (n = 360,000). Potency, µM (titrated, usually from 46.1 µM), hits mostly cytotoxic. HT-1080 IDH1 knockdown viability, ATP luminescence, 48 h
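Luminescent ATP read-out (CellTiter-Glo, 10 min at room temperature) after 48 h compound exposure at 37 °C gave viability of IDH1-knockdown HT-1080 cells. Activity was normalised to DMSO and cell-free wells, then fitted as concentration-response curves.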
DT40 TDP1 CPT – DT40-hTDP1 cell growth loss with CPT; chicken DT40 Tdp1-/-;hTDP1 cells + 20 nM CPT, ATP luminescence, 48 h; Potency, µM (doses to about 46.2 µM), most hits filed as inhibitors; actives 12% (n = 420,000); AID 686979; note: nearly all actives have a fitted effect of over 55% in size
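Chicken DT40 Tdp1-/- cells stably complemented with human TDP1 were seeded at 400 cells/well in medium containing 20 nM camptothecin, exposed to pin-transferred compounds, and grown at 37 °C for at least 48 hr. Viability was read as ATP luminescence.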
12-LOX inh – blocks human arachidonate 12S-lipoxygenase | P18054 | purified 12hLO, xylenol orange hydroperoxide absorbance | Potency, µM (series often up to 108 µM), actives largely listed as inhibitors | actives 1.1% (n = 580,000)
Target sequence (P18054 whole entry, looked up): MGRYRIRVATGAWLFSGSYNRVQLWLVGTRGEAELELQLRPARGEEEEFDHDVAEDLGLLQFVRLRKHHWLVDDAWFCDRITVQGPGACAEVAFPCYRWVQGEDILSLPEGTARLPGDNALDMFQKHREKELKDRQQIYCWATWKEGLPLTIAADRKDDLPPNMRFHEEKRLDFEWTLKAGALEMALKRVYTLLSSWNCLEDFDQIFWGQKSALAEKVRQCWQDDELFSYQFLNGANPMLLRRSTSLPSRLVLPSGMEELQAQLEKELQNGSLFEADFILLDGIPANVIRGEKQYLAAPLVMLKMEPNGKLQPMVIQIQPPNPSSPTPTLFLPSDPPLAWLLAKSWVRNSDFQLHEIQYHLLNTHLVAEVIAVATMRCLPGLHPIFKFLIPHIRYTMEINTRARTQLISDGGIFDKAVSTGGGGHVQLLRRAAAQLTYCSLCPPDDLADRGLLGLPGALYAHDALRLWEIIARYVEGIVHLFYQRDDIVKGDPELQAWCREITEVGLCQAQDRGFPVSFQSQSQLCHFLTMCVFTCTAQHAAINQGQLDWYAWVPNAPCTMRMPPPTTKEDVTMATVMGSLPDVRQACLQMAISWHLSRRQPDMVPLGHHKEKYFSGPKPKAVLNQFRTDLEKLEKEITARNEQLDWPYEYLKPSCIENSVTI
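Purified human 12hLO at 150 nM in 25 mM Hepes, 0.01% Triton X-100, pH 7.0, preincubated 15 min at room temperature with compound. Reaction started with 40 uM arachidonic acid, 30 min at room temperature. Hydroperoxide measured by Fe-xylenol orange, 573/405 nm absorbance ratio.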
HT1080-NT tox – kills 2HG-producing HT-1080-NT fibrosarcoma cells. HT-1080-NT fibrosarcoma viability, CellTiter-Glo ATP luminescence, 48 h. Potency, µM (top dose mostly 46.1 µM), most hits filed as cytotoxic. actives 1.6% (n = 360,000). AID 686970;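 note: NT is the 2HG producing partner of a matched IDH1 knockdown line; nearly all actives have a fitted effect of over 55% in size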
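750 cells/well, RPMI + 5% FBS; 2 h settle, compound pin-transfer, 48 h at 37 degrees C. CellTiter-Glo 10 min RT, luminescence. Normalized to DMSO and media-only wells.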
TDP1 cell noCPT – qHTS for Inhibitors of human tyrosyl-DNA phosphodiesterase 1 (TDP1): qHTS in cells in absence of CPT; actives 15% (n = 420,000); DT40 Tdp1-/- hTDP1 cells, no CPT, ATP luminescence, 48 h; Potency, µM (series often up to 46.2 µM), actives largely listed as inhibitors; AID 686978, 2013; note: nearly all actives have a fitted effect of over 55% in size
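Readout: luminescence from CellTiter-Glo after 30 min in the dark at RT. Cells: DT40 Tdp1-/- with stable hTDP1, 400/well. Exposure: compounds alone, ≥48 hr, 37 °C.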
IL-1B inflam inh – inhibitors of inflammasome signaling (IL-1 beta secretion); activity change, % at 57.5 µM; AID 743279; THP-1 LPS/ATP IL-1B secretion, AlphaLISA, 16 h; hits give low values; actives 4.7% (n = 360,000); in the data active = activity change below about -50%; inconclusive = mostly about -30% to -49%
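Secreted IL-1B measured by AlphaLISA bead assay after 16 h compound exposure of THP-1 cells; compounds (final up to 57.5 uM) added 1 h before LPS (250 ng/mL) and ATP (1.25 mM) stimulation; lower signal means less secretion.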
Numbers stand for hits; - = inactive; ? = inconclusive; . = no result given; [ ] = another dose, or the depositor's remark. The full list was thinned out, with hits kept by preference. Unless noted, calls come from the whole dose curve; as a rule, active = well fitted curve in the direction sought with a large enough effect; inconclusive = small, poorly fitted or top-dose-only effect, or another doubt; inactive = no such curve, though single readings can be large; an effect the other way counts as inactive or inconclusive.

SMILES | HT1080 IDH1KD tx | DT40 TDP1 CPT | 12-LOX inh | HT1080-NT tox | TDP1 cell noCPT | IL-1B inflam inh
COc1ccccc1CCC(=O)N1CCC2(CC1)NC(=O)N(c1ccccc1)N2 | . | . | 2µM | . | . | .
N#Cc1cccc(-c2cncnc2NCc2cccs2)c1 | . | - | ? | . | - | .
CCCS(=O)(=O)NC(=O)C1(C)CCN(C(=O)c2cc(F)ccc2C)C1 (stereo not given) | - | - | - | - | - | -
O=C(c1cnccn1)N1CCC2(CCCN(c3ccc(-c4ccccc4)cc3)C2)CC1 | . | ? | - | . | ? | .
CC1(C)CC(=O)C(C(C#Cc2ccccc2)C2=C(O)CC(C)(C)CC2=O)=C(O)C1 | ? | 6.5µM | ? | ? | 9.2µM | -100
C(=C\c1ccccc1)/CN1CCN(C(c2cccc3ccccc23)c2nnnn2C2CCCC2)CC1 (stereo not given) | ? | 21µM | - | ? | 9.2µM | ?
Clc1ncc(CN2CCN(c3ccccc3)CC2)s1 | - | - | - | - | - | -
O=C(O)C(c1c[nH]c2cc(Cl)ccc12)N1CCN(Cc2ccccn2)CC1 (stereo not given) | . | . | - | . | . | .
Cc1ccc(NC(=S)N/N=C/c2ccc([N+](=O)[O-])s2)cc1 | ? | ? | ? | ? | ? | -73
COc1ccc(-c2nc3sc(CCNC(=O)c4ccco4)c(C)n3n2)cc1 | . | ? | - | . | 13µM | .
COC(=O)c1c(NC(=O)C(C)(C)C)sc2c1CCN(Cc1ccccc1)C2 | - | 16µM | ? | - | ? | -
O=C(Cn1cnnn1)N1CCc2onc(-c3cccc4ccccc34)c2C1 | . | . | - | . | . | .
Clc1ccc2c(N3CCN(CCCN4CCN(c5ccnc6cc(Cl)ccc56)CC4)CC3)ccnc2c1 | . | . | -[22.9 µM] | . | . | .
CN(CC(=O)Nc1ccc2[nH]c(=O)[nH]c2c1)Cc1ccc2c(c1)OCO2 | . | . | - | . | . | .
COc1ccccc1-c1cc(NC(=O)CCOC(C)C)n[nH]1 | . | . | - | . | . | .
CCCCC(=O)Nc1nc(C)c(-c2csc(Nc3cc(OC)ccc3OC)n2)s1 | ? | 6.5µM | - | - | ? | -
CSc1nc(C)c2c(n1)N(c1ccc(C(C)C)cc1)CC2 | - | ? | - | - | 21µM | -
CCN(CC)C(=O)[C@H]1C[C@H](CC(=O)NC(C)(C)C)C(=O)N2CCc3c([nH]c4cc(-c5ccco5)ccc34)[C@]12C | - | 23µM | ? | - | 18µM | -
COc1ccc(OC)c(NC(=O)C2(C)CCN2CCc2ccccc2)c1 (stereo not given) | ? | 23.1µM | - | ? | 16.4µM | -
Cc1ccc(CN2C(=O)C(O)(c3c[nH]c4ccccc34)c3cc(Cl)ccc32)cc1 (stereo not given) | . | ? | ? | . | 23µM | .
Cc1ccc(C23CC4CC(CC(CN)(C4)C2)C3)cc1 | ? | 6.5µM | - | 18µM | 10µM | -95
CN1C/C(=C/c2ccsc2)C(=O)/C(=C/c2ccsc2)C1 | ? | 10µM | - | ? | 13µM | -94
CCOc1ccc(/C=C/C2=CC(C)(C)NC(=S)N2)cc1 | ? | 15µM | 40µM | - | ? | -
Cc1ccccc1C(C)NS(=O)(=O)c1ccc2c(c1)OCCO2 (stereo not given) | - | ? | - | - | ? | -
Cc1ccc(Cl)cc1-n1ncc2c(NC3CCCCCC3)ncnc21 | . | 21µM | ? | . | 21µM | .
SMILES | HT1080 IDH1KD tx | DT40 TDP1 CPT | 12-LOX inh | HT1080-NT tox | TDP1 cell noCPT | IL-1B inflam inh
Cc1cc(C)c(C(=O)COC(=O)c2n[nH]c(=O)c3ccccc23)c(C)c1 | . | . | - | . | . | .
Cc1ccc(CN(C(=O)Nc2cccc(Cl)c2)c2ccccn2)cc1 | . | ? | - | . | 16.4µM | .
CN1C[C@@H](NC(=O)c2ccc(C(C)(C)C)cc2)C[C@H]1c1nc(-c2ccncc2)no1 | . | . | - | . | . | .
COc1ccc(OC)c(/C=N/NC(=S)NCCc2ccccc2)c1 | - | ? | 44.7µM | - | ? | -
CC1=CC(=NOS(=O)(=O)c2ccc(C)cc2)CC(C)(C)C1 | - | ? | ? | - | ? | -
CCOC(=O)c1cn(-c2c(C)n(C)n(-c3ccccc3)c2=O)c2c(F)c(F)c(F)cc2c1=O | - | - | - | - | - | -
CCOC(=O)C1CCCN(S(=O)(=O)c2ccc(S(=O)(=O)N(CC)CC)cc2)C1 (stereo not given) | - | 2.9µM | - | - | 1.5µM | -
COc1ccc2c(c1)sc1ncc(C(=O)NCc3cccc(Cl)c3)c(=O)n12 | . | - | - | . | - | .
Cc1cc(C(=O)NC2CCN(Cc3ccccc3)CC2)c2ccccc2n1 | . | . | - | . | . | .
Oc1ccccc1-c1cc(-c2ccc(F)cc2)n[nH]1 | 18.4µM | ? | ? | ? | 14.6µM | -
Cc1ccc(N2CCN(C(=O)c3ccc4c(Cl)c5c(nc4c3)CCCC5)CC2)c(C)c1 | . | - | - | . | - | .
